Test results from the OligoGym collection.

Biological target: PION
Assay: pooled miR-30 sensor sort-seq; sequence = guide strand
Conditions: shRNA
Further: reference of the scale not given here.

Row | Sequence | sensor-assay potency score (higher = more potent)
1 | TAGTAGACTGAACTAAACTTGC | -0.883
2 | TTTCTTCTTTTCTACACCCTGT | 0.0243
3 | TTTTCTTCTTTTCTACACCCTG | -0.629
4 | AACATACACACAAACTTCCTGT | 0.437
5 | TAGACTGAACTAAACTTGCAGC | -0.224
6 | TTAGTAGACTGAACTAAACTTG | -0.14
7 | TTGAACATTAAGTAGGTGGAAG | -0.626
8 | TATAGTTCTGAAGCAGTCGCGT | -0.318
9 | TTTTCTAAAACATCTGCGCCGC | -0.387

Biological target: PIP5K1B
Assay: as above
Conditions: shRNA

Row | Sequence | sensor-assay potency score (higher = more potent)
10 | TTGGTCTATGAACAGAAACAGT | -1.55
11 | TTCGCTTATACGTTGAGCCTTT | 0.43
12 | TTGCATACAATACAGTCCGTAA | -1.09
13 | TTGACATCTTGAAAACTCTTAA | -0.776
14 | TTGAGGACACAATCTCCTGTGA | -0.569
15 | TAATCCATGATCTTGAAGCTTT | -0.406
16 | TTAAATTCATGTAATAGCCTGG | 0.247
17 | TTTGAATAGAGTGTAGGCCTGT | 0.71
18 | TCTAACTTCTTCATTAACCTAT | 0.135
19 | TTGCAGGAAATCTAAGTCCTTA | -0.188
20 | TTGAACTGGAAGGTAACCCTTT | 0.268
